According to PMC5540273 (PLoS ONE, 2017):

Legend:
Details in all cases: concentration: 1 μM, replicates: in singlicate; n = 1
DMPK = tested on: DMPK
DRAK1 = tested on: T1, DRAK1
T1 construct: gene STK17A

DRAK2 = tested on: T2, DRAK2
T2 construct: gene STK17B

DYRK1A = tested on: DYRK1A
DYRK1B = tested on: DYRK1B
DYRK2 = tested on: DYRK2
EGFR = tested on: EGFR
EIF2AK1 = tested on: EIF2AK1
EPHA1 = tested on: EPHA1
EPHA2 = tested on: EPHA2
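Also: KINOMEscan kinase panel screen.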

Row | Structure (SMILES) | %Inh (DMPK) [%] | %Inh (DRAK1) [%] | %Inh (DRAK2) [%] | %Inh (DYRK1A) [%] | %Inh (DYRK1B) [%] | %Inh (DYRK2) [%] | %Inh (EGFR) [%] | %Inh (EIF2AK1) [%] | %Inh (EPHA1) [%] | %Inh (EPHA2) [%]
1 | O=C(NCCNc1ccnc(Nc2ccc(F)cc2)n1)Nc1ccccc1F [GSK1379880] | 0 | 0 | 0 | 15 | 6 | 12 | 22 | 0 | 19 | 0
2 | Cc1cn2c(=O)cc(N3CCOCC3)nc2n1Cc1cccc(Cl)c1Cl [GSK2334006] | 12 | 0 | 12 | 20 | 36 | 0 | 45 | 2 | 51 | 21
3 | COc1cc2c(cc1OC[C@@H](O)CO)ncc1c3ccc(C#N)cc3[nH]c21 | 0 | 98.7 | 99.7 | 99 | 83 | 86 | 0 | 0 | 4 | 0
4 | CCc1nc(-c2cccc(C)c2)c(-c2ccnc(NCc3ccccc3)c2)s1 | 0 | 2 | 16 | 0 | 23 | 2 | 0 | 0 | 0 | 1
5 | Cc1cccc(Cn2ccn3c(=O)cc(N4CCOCC4)nc23)c1 [GSK2297542] | 3 | 1 | 0 | 24 | 17 | 12 | 22 | 11 | 16 | 15
6 | Cc1nnc(-c2ccc3occ(-c4ccc(C(C)O)cc4)c3c2)o1 (centres unmarked) | 7 | 19 | 36 | 18 | 11 | 0 | 28 | 0 | 0 | 0
7 | CN1c2ccc(CNc3ccc(F)cc3)cc2-c2c(cnn2C)S1(=O)=O | 1 | 0 | 0 | 0 | 0 | 0 | 0 | 0 | 0 | 9
8 | Cc1c2ccc(N(C)c3ccnc(Nc4cccc(S(N)(=O)=O)c4)n3)cc2nn1Cc1ccccc1.Cl.Cl [GW787226] | 8 | 3 | 16 | 0 | 0 | 0 | 5 | 0 | 21 | 4
9 | NS(=O)(=O)c1cccc(-c2ccc3nccc(-c4cccc(S(N)(=O)=O)c4)c3c2)c1 [GW867253] | 2 | 0 | 0 | 0 | 0 | 32 | 0 | 0 | 0 | 0
10 | [2H]C([2H])(c1cccc(C(F)(F)F)c1C)n1ccn2c(=O)nc(N3CCOCC3)cc12 [GSK2336394] | 0 | 0 | 0 | 16 | 0 | 1 | 28 | 0 | 12 | 8
11 | COc1cc(Nc2nccc(N3CCC(NC(=O)c4cccc(NC(C)=O)c4)C3)n2)cc(OC)c1OC (centres unmarked) [GSK1379754] | 0 | 32 | 29 | 17 | 28 | 28 | 0 | 0 | 11 | 0
12 | CCn1cnc2c(N)ncnc21 [GW345098] | 0 | 6 | 9 | 0 | 28 | 12 | 15 | 0 | 6 | 14
13 | Nc1nccc(-c2c(-c3ccc(F)cc3)ncn2C2CCN(CC(F)(F)F)CC2)n1 [SB-236560] | 11 | 0 | 1 | 5 | 28 | 0 | 29 | 20 | 0 | 0
14 | CC(=O)Nc1ccc(COc2ccc(Nc3ccnc4cc(-c5ccccn5)ccc34)cc2)cc1.Cl [GW440148] | 0 | 1 | 21 | 4 | 33 | 11 | 23 | 0 | 11 | 0
15 | Cc1cccc(-c2nc(-c3ccc(S(C)(=O)=O)cc3)sc2-c2ccncc2)c1 | 0 | 0 | 0 | 0 | 7 | 0 | 0 | 1 | 0 | 10
16 | CC(C)Oc1ccc2c(-c3ccnc(Nc4ccc(N5CCN(C)CC5)cc4)n3)cnn2n1 [GW696155] | 74 | 99.5 | 94.5 | 61 | 61 | 91.6 | 50 | 0 | 48 | 0
17 | Cn1ccc2ncnc(Oc3ccc(NC(=O)Nc4ccncc4)c(Cl)c3)c21 | 0 | 0 | 0 | 0 | 21 | 0 | 0 | 0 | 0 | 0
